High-throughput results as filed in PubChem BioAssay.
Rows were chosen to be rich in hits. Some 11% of all compounds tested hit in one or more screens of this group.
Pf growth 48h: inhibits P. falciparum growth in the first generation, 48 h. 310,000 compounds, 5.9% hits. Potency, µM (top dose mostly 28.7 µM), inactives show top-dose activity change, negative = inhibition, usual class: inhibitors. P. falciparum luciferase growth in erythrocytes, 48 h. AID 504832
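First compound was added to culture medium, then infected red cells at 0.1% parasitemia and 2% hematocrit (final). After incubation at 37 C under 5% CO2, luciferase detection reagent was dispensed and light output recorded.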
AmpC detergent: AmpC beta-lactamase inhibition with detergent present. 370,000 compounds, 0.041% hits. Potency, µM (top dose mostly 114 µM), for the others: at the top dose activity change, negative = inhibition, most hits filed as inhibitors. P00811. AmpC hydrolysis of nitrocefin, absorbance 480 nm, 0.01% Triton;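 further: 0% = no-compound wells and -100% = no-enzyme wells; nearly all actives have a fitted effect of over 25% in size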
Target sequence (P00811 whole entry, looked up): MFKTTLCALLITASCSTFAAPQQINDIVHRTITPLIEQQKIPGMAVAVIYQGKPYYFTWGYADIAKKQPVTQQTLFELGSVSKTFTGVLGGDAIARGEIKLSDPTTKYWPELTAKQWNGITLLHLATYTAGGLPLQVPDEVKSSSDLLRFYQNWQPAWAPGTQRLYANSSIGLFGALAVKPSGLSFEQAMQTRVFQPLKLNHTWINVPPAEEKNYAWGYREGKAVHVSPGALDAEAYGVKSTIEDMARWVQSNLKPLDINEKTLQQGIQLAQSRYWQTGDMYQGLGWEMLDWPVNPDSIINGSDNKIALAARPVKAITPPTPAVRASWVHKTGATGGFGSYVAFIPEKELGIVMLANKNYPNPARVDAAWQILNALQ
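AmpC (5.3 nM in the dispensed reagent) in 20 mM phosphate pH 7.0 with 0.01% (detergent screen) or 0.0001% Triton X-100 was preincubated with compounds for 15 min at room temperature. Nitrocefin was then added from an 800 uM solution, and hydrolysis was followed at 480 nm.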
HCV inhibitor: inhibitors of hepatitis C virus infection; Huh7.5.1 HCVcc-Cre infection, luciferase reporter, 44 h; Potency, µM (top dose mostly 41.8 µM), for the others: at the top dose activity change, negative = inhibition, most hits filed as inhibitors; 340,000 compounds, 3.4% hits; AID 651820
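Cells seeded at 1,000/well and cultured 4 h, then compounds added followed by HCVcc-Cre virus (~0.5 moi). After 44 h further culture, luciferase substrate was added, plates held 15 min at room temperature, and luminescence read for 15 sec.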
AMA1 RON2 block: AMA1-RON2 (P. falciparum) interaction inhibition. AID 720542. 360,000 compounds, 0.2% hits. Potency, µM (doses to about 58.2 µM), inactives show top-dose activity change, negative = inhibition, usual class: inhibitors. AlphaScreen AMA1-biotinylated RON2 peptide binding;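 further: 0% = vehicle wells and -100% = peptide control; nearly all actives have a fitted effect of over 45% in size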
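AMA1 (3D7) with his tag at 25 nM final met compounds first, then biotinylated RON2 peptide at 25 nM; detection used donor plus acceptor beads, 10 µg/mL apiece, read by AlphaScreen after 30 min at room temperature.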
Pf growth 96h: P. falciparum growth inhibition at 96 hour, primary screen for plastid delayed-death inhibitors. P. falciparum luciferase reporter growth, 96 h. Potency, µM (highest dose often 28.7 µM), for inactives: at the top dose activity change, negative = inhibition, usual class: inhibitors. 320,000 compounds, 6.9% hits
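Readout is luminescence from an integrated firefly luciferase in P. falciparum. Red cells, 2% hematocrit and 0.05% parasitemia final, were cultured with compound through two parasite generations (96 hours) at 37 C, 5% CO2.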
AmpC inh no detg: inhibitors of E. coli AmpC beta-lactamase without detergent. AmpC nitrocefin hydrolysis, absorbance 480 nm, 0.0001% Triton. 330,000 compounds, 0.52% hits. Potency, µM (highest dose often 57.1 µM), without a hit: top-dose activity change, negative = inhibition, hits mostly inhibitors. P00811;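 further: plate controls were no compound for no effect and no enzyme for full effect; nearly all actives have a fitted effect of over 20% in size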
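AmpC (5.3 nM in the dispensed reagent) in 20 mM phosphate pH 7.0 with 0.01% (detergent screen) or 0.0001% Triton X-100 was preincubated with compounds for 15 min at room temperature. Nitrocefin was then added from an 800 uM solution, and hydrolysis was followed at 480 nm.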
Starred values were filed as active, the others as inactive; u = inconclusive; x = not tested or not shown; [ ] = another dose, or the depositor's remark. The call rests on the fitted dose curve; in most records, active means well fitted curve in the direction sought with a large enough effect; inconclusive means small, poorly fitted or top-dose-only effect, or another doubt; inactive means no such curve, though single readings can be large; an effect the other way counts as inactive or inconclusive. Unless noted, on the % scale 0 is the no-effect control and ±100 the full control effect; potency means the concentration at half of the fitted maximal effect.

SMILES | Pf growth 48h | AmpC detergent | HCV inhibitor | AMA1 RON2 block | Pf growth 96h | AmpC inh no detg
Cn1c(=O)c2c(nc(N3CCN(c4ccccc4)CC3)n2CCCc2ccccc2)n(C)c1=O | u | -13.9% | u | 1.3% | -14.7% | -23.0%
OC(COC(c1ccccc1)c1ccccc1)CN1CCOCC1 (centres undefined) | 6.2% | 0.9% | -5.2% | -3.5% | 9.8% | 12.2%
O=C(O)CCCNc1cc(N2CCN(C3CCCCC3)CC2)c2noc3c2c1C(=O)c1ccccc1-3 | x | 9.3% | x | x | x | x
CCC(C)n1c(=N)c(C(=O)NCc2ccco2)cc2c(=O)n3cc(C)ccc3nc21 (centres undefined) | x | 13.6% | x | x | x | x
COc1ccc(NS(=O)(=O)c2ccc(N3CCCC3)c(NC(=S)Nc3ccc(SC(F)F)cc3)c2)cc1 | u | -9.4% | 22.4µM* | 14.4% | 13.1µM* | -36.7%
O=C1C=C(c2ccc(-c3ccccc3)cc2)C[C@@H](c2ccc(Cl)cc2)C1 | u | -2.4% | 20.3% | 2.6% | 20.7% | -13.8%
COc1ccc(Cn2nnnc2C(c2ccccn2)N2CCN(c3cc(Cl)ccc3C)CC2)cc1 (centres undefined) | 11.7µM* | -6.0% | u | u | x | 25.0%
Cc1cc(C)c(C)c(OCC(=O)Nc2ccc(S(=O)(=O)Nc3nc(C)cc(C)n3)cc2)c1 | x | -6.5% | x | x | x | x
COc1ccc(C(=O)NCc2ccccc2OC)cc1 | u | -4.5% | -18.1% | 2.1% | 5.22µM* | -17.9%
Oc1c(N=NC(=S)Nc2ccccc2F)c2ccccc2n1Cc1ccc(Cl)cc1 | 2.33µM* | -13.6% | u | 62.2% | 71.3% | -32.4%
COc1ccc(NC(=O)c2cc(-c3cc(C)ccc3O)n[nH]2)cc1Cl | 2.08µM* | u | u | 79.4% | u | -37.5%
CC1CN(c2ccc(Cl)cc2)c2nc3c(c(=O)[nH]c(=O)n3C)n2C1 (centres undefined) | -2.0% | -7.1% | 4.8% | 0.9% | 3.0% | -12.1%
CC(C)CC(=O)NC(=S)Nc1ccc(NC(=O)c2cccs2)cc1 | x | 3.8% | u | -1.1% | 5.22µM* | -21.2%
Cc1ccc(NC(=O)CCC(=O)N/N=C/c2cccnc2)cc1 | 12.1% | u | 19.4% | 1.5% | 3.7µM* | -0.1%
COc1ccccc1NC(=O)C1=C(C)Nc2ncnn2C1c1ccc[nH]1 (centres undefined) | x | 14.8% | x | x | x | x
O=C(Nc1cc(Oc2ccc(Cl)cc2)cc([N+](=O)[O-])c1)c1ccco1 | u | -4.1% | 10µM* | -24.2% | 94.6% | -36.4%
Cc1cccc(C)c1NC1=C(Cl)C(=O)OC1OC(=O)c1ccccc1 (centres undefined) | 25.0% | -3.8% | 13.5% | 29.4% | u | -56.3%
Cc1ccc(NC(=O)Cn2c(=O)n(Cc3ccco3)c(=O)c3sc4ccccc4c32)cc1C | x | 13.5% | x | x | x | x
CCOC(=O)c1ccc(NC(c2ccc(N(C)C)cc2)P(=O)(OC(C)C)OC(C)C)cc1 (centres undefined) | 13.1µM* | -11.6% | u | u | 22.7% | 4.8%
O=C(OCc1cccs1)c1ccccc1NS(=O)(=O)c1ccc2c(c1)OCCO2 | u | u | 8.91µM* | -5.1% | x | -54.9%
O=C(c1ccc2c(c1)OCO2)N1CCC2(CC1)Oc1ccc(Cl)cc1C(=O)C21CC(c2ccccc2)=NO1 (centres undefined) | 11.7µM* | 1.7% | -11.6% | -10.1% | 13.1µM* | 18.8%
CC(=O)Nc1ccc(NC(=O)CCn2nnc3ccccc32)cc1 | 9.28µM* | -1.6% | 1.9% | 0.2% | -3.4% | 90.1%
CCCC(=O)NC(=S)Nc1ccc(S(=O)(=O)Nc2ccc(OCC)cc2)cc1 | u | 4.3% | -17.5% | 15.4% | u | -29.1%
O=C(CNC(=O)c1ccccc1F)OC(C(=O)Nc1cc(C(F)(F)F)ccc1Cl)c1ccccc1 (centres undefined) | x | u | 4.0% | -2.7% | u | -21.7%
CCOC(=O)C1CCCN(C(=O)c2cc3c(=O)n(C)c4ccccc4c3n2C)C1 (centres undefined) | x | -3.5% | -3.0% | 2.5% | 8.28µM* | 2.4%
SMILES | Pf growth 48h | AmpC detergent | HCV inhibitor | AMA1 RON2 block | Pf growth 96h | AmpC inh no detg
Cc1ccc(NC2=C(C(=O)c3ccccc3)N(C)S(=O)(=O)c3ccccc32)cc1 | 9.28µM* | -6.1% | 11.2µM* | -20.5% | 11.7µM* | -30.9%
O=C1OC2(CCCCC2)CC2=C1C1O[C@](CCCCN3C(=O)c4ccccc4C3=O)(Cc3ccccc31)O2 | 1.51µM* | u | x | x | u | -42.3%[11.4 µM]
CN1CCCN(C(=O)CC2(CC(=O)O)CCCC2)CC1 | -1.7% | 28.2µM* | 9.6% | 2.4% | 11.2% | -40.4%
O=C(CSc1nccc(-c2cccs2)n1)Nc1cccc(Cl)c1 | 14.6% | 1.8% | u | 16.4% | u | -40.8%
COc1ccccc1CNC(=O)C(NC(=O)c1ccc(C)cc1)C(C)C (centres undefined) | 2.9% | -0.9% | -16.5% | -5.2% | u | -19.9%
CCOC(=O)c1cc(-c2ccc([N+](=O)[O-])cc2)nc2c1c(=O)[nH]c(=O)n2Cc1ccccc1 | 22.9% | -11.9% | 10.2% | -3.6% | 22.5% | -18.4%
CC(NC(=O)Nc1ccc(Cl)cc1)C(c1cccs1)N1CCOCC1 (centres undefined) | u | u | -6.5% | -5.7% | u | 2.51µM*
COc1ccccc1OCC(=O)Nc1cc(C)ccc1NC(=O)c1ccco1 | u | -1.1% | 17.5% | -5.1% | 10.4µM* | -5.2%
CC(NC(=O)Nc1cccc(Cl)c1)C(c1cccs1)N1CCCC1 (centres undefined) | u | -0.3% | 3.0% | 13.4% | 9.28µM* | -2.2%
COc1ccc(S(=O)(=O)N2CC(O)CC2C(=O)OCC(=O)Nc2ccc(Cl)cn2)cc1 (centres undefined) | 7.5% | 0.7% | 6.3% | 19.3% | 1.47µM* | -1.0%
O=C(NCC1CCCO1)c1ccc(Br)c(S(=O)(=O)N2CCOCC2)c1 (centres undefined) | u | u | 7.8% | 13.6% | 1.31µM* | -8.4%
Cc1nn(Cc2ccc(C(=O)Nc3ccc(C(=O)OC(C)C)cc3)o2)c(C)c1Cl | 14.7µM* | u | u | -3.1% | 20.0% | -0.9%
Cc1cccc(NC(=O)Cn2c(O)c(N=NC(=O)c3ccccc3O)c3ccccc32)c1 | 20.2% | -14.9% | 2.4% | -5.2% | 27.7% | -9.5%
CCNC(=S)N=Nc1c(O)n(Cc2ccc(Cl)cc2)c2ccccc12 | u | -0.6% | u | 1.6% | u | -35.9%
CC(C)(CO)C(O)C(=O)NCCCC(=O)O (centres undefined) | -92.3% | x | x | x | -17.3% | x
CCN(Cc1ccccc1)C(=O)Cn1ncc2c(=O)oc3ccc(C)cc3c21 | x | 10.5% | x | x | x | x
OC12CCCCC1C(c1ccccc1)NCC2 (centres undefined) | 0.7% | u | -9.2% | -5.0% | -16.5% | -6.5%
Cc1nc(N2CCOCC2)c2c(C(=O)NCc3ccc(Cl)cc3)c(C)oc2n1 | x | 25.5% | x | x | x | x
O=C1C=C(c2cccc3c2oc2ccccc23)C[C@@H](c2ccc(F)cc2)C1 | 2.33µM* | 7.4% | u | -5.3% | -18.0% | -6.0%
